Results filed as inconclusive are left out. Active and inactive are the calls of the source. Unless noted, calls follow the shape of the dose curve; as a rule, active = well fitted curve in the direction sought with a large enough effect in the repeat runs; inconclusive = weak or mixed curves; inactive = no such curve, though single readings can be large; an effect the other way counts as inactive or inconclusive.
Assays:
[1] = qHTS assay to identify small molecule antagonists of the estrogen receptor alpha (ER-alpha) signaling pathway using the BG1 cell line in the presence of 0.1 nM 17-beta-estradiol - cell viability counter screen (AID 1259241); conditions: VM7Luc4E2 (BG1) viability, CellTiter-Fluor protease, 22 h, 0.1 nM estradiol agonist added; series mostly up to 92.4 µM; also: nearly all actives have a fitted effect of over 40% in size
Procedure, shortened: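 The cell line endogenously expresses full-length ER-alpha and carries four EREs driving luciferase. Cells are cultured 5 days hormone-free, treated 22 hr with compounds and 0.1 nM estradiol, then viability is read by fluorescence.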

[2] = qHTS assay to identify small molecule antagonists of the androgen receptor (AR) signaling pathway using the MDA cell line in the presence of 0.5 nM R1881 - cell viability counter screen (AID 1259242); conditions: MDA-kb2 viability, CellTiter-Fluor protease fluorescence, 16 h; series mostly up to 92.4 µM; also: nearly all actives have a fitted effect of over 45% in size
Procedure, shortened: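 Live-cell protease activity was measured by CellTiter-Fluor fluorescence after 30 min. Before that, MDA-kb2 MMTV-luciferase cells had 16 hr at 37C without CO2, exposed to test compounds and 0.5 nM R1881 final.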

[3] = target: Estrogen receptor (Homo sapiens) (UniProt P03372); assay: qHTS assay to identify small molecule antagonists of the estrogen receptor alpha (ER-alpha) signaling pathway using the BG1 cell line in the presence of 0.1 nM 17-beta-estradiol (AID 1259244); conditions: VM7Luc4E2 (BG1) ERE-luciferase, antagonist mode, 0.1 nM E2, 22 h; series mostly up to 92.4 µM; also: nearly all actives have a fitted effect of over 50% in size
Sequence of Estrogen receptor (Homo sapiens) (P03372 whole entry, looked up): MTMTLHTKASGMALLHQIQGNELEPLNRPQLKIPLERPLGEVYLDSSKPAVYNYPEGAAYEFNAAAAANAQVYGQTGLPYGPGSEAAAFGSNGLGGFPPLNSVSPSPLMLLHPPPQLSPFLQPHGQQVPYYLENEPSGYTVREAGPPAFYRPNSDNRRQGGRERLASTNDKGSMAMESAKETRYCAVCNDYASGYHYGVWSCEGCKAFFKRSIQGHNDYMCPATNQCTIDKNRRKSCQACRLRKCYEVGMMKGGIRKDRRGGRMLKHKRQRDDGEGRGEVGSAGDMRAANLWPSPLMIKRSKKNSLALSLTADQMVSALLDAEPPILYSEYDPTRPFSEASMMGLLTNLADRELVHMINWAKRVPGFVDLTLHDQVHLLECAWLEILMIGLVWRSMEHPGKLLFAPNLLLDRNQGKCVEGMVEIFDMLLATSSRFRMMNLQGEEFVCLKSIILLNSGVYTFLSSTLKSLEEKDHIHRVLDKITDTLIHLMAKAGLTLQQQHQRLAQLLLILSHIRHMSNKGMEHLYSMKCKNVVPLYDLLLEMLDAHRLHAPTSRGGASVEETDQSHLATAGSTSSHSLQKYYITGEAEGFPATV
Procedure, shortened: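 Luciferase luminescence (ONE-Glo, 30 min at room temperature) was read after 22 hr at 37C exposure to compounds plus 17beta-estradiol at 0.1 nM final. Cells were VM7Luc4E2 with endogenous ER-alpha and an ERE-driven luciferase, pre-cultured 5 days in hormone-depleted medium.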

[4] = qHTS assay to identify small molecule HDAC inhibitors (AID 1259364); conditions: HCT-116 HDAC-Glo I/II luminescence, 2 h; series mostly up to 92.4 µM; also: top concentration of the series differs between compounds; nearly all actives have a fitted effect of over 45% in size
Procedure, shortened: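 Luminescence read after 30 min room-temperature HDAC-Glo incubation measures cellular class I/II HDAC activity. Compounds were applied for 2 hr at 37 C to HCT-116 wild-type cells seeded the day before.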

[5] = qHTS assay to identify small molecule HDAC inhibitors - cell viability counter screen (AID 1259365); conditions: HCT-116 viability, CellTiter-Glo ATP luminescence, 2 h; series mostly up to 92.4 µM; also: nearly all actives have a fitted effect of over 50% in size
Procedure, shortened: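 Viability readout: CellTiter-Glo luminescence. Wild-type HCT-116 cells, 2hr compound treatment following overnight attachment at 37 C.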

[6] = qHTS assay to identify small molecule agonists of the sonic hedgehog signaling (Shh) pathway - cell viability counter screen (AID 1259366); conditions: NIH/3T3 Gli1-Luc viability, CellTiter-Fluor, 24 h; series mostly up to 92.4 µM; also: nearly all actives have a fitted effect of over 50% in size
Procedure, shortened: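 Viability measured fluorometrically (CellTiter-Fluor, 1hr, 37C) in 3T3 Gli1-Luc reporter cells after 23hr compound exposure within a 24hr incubation at 37C/5% CO2.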

[7] = qHTS assay to identify small molecule antagonists of the sonic hedgehog signaling (Shh) pathway - cell viability counter screen (AID 1259367); conditions: NIH/3T3 Gli1-Luc viability, CellTiter-Fluor, 24 h; series mostly up to 92.4 µM; also: nearly all actives have a fitted effect of over 55% in size
Procedure, shortened: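 Cytotoxicity was assessed in parallel with Shh reporter activity by measuring live-cell protease fluorescence (CellTiter-Fluor) in NIH/3T3 cells stably carrying Gli1-Luc, treated with compound under conditioned medium stimulation for 23 hr plus 1 hr reagent incubation.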

[8] = qHTS assay to identify small molecule agonists of the sonic hedgehog signaling (Shh) pathway (AID 1259368; calls by dose curve;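 also: NIH/3T3-derived 3T3Gli1-Luc cells carrying a stable Gli1-driven firefly luciferase reporter; nearly all actives have a fitted effect of over 15% in size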); conditions: NIH/3T3 Gli1-Luc reporter, luciferase, 24 h; series mostly up to 92.4 µM
Procedure, shortened: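 Luminescence was read after 30 min at room temperature with luciferase reagent. Before that, 3T3Gli1-Luc cells (NIH/3T3 clone, stable Gli1-Luc reporter; 2,000/well) were exposed to compounds for 24 hr at 37C, 5% CO2, compounds being added 4 hr post-plating.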

[9] = qHTS assay to identify small molecule antagonists of the sonic hedgehog signaling (Shh) pathway (AID 1259369; calls by dose curve; also: nearly all actives have a fitted effect of over 45% in size); conditions: NIH/3T3 Gli1-Luc reporter, Shh antagonist, luminescence 24 h; series mostly up to 92.4 µM
Procedure, shortened: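 Antagonist mode: compound added to 3T3 Gli1-Luc cells followed by conditioned-medium stimulation, 24 h at 37 C, 5% CO2. Inhibition taken as loss of Gli1-driven luciferase luminescence.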

[10] = target: Estrogen receptor beta (Homo sapiens) (UniProt Q92731); assay: qHTS assay to identify small molecule agonists of the estrogen receptor beta (ER-beta) signaling pathway (AID 1259377; active = well fitted activation curve with a large enough effect in the signal ratio in the repeat runs, not every such curve was filed as active; the % refers to the signal ratio); conditions: ER-beta-UAS-bla HEK293T, beta-lactamase FRET ratio, 16 h; series mostly up to 92.4 µM
Sequence of Estrogen receptor beta (Homo sapiens) (Q92731 whole entry, looked up): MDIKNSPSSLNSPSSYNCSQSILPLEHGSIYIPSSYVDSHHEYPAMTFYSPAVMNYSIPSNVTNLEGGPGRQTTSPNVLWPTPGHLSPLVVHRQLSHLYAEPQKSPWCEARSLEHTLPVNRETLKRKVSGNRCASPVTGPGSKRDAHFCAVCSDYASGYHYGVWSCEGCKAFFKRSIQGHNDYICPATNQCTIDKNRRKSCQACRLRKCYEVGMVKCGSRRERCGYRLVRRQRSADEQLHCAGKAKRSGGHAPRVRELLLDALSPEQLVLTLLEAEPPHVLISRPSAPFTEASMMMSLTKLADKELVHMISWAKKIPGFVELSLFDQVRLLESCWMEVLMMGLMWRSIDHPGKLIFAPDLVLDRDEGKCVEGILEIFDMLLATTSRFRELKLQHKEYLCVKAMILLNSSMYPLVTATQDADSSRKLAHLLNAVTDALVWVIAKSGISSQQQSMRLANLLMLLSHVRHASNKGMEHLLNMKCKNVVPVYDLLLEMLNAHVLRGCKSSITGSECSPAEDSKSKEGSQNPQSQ
Procedure, shortened: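 A UAS-controlled beta-lactamase reporter in ER-beta-UAS-bla HEK293T cells reports receptor activation. Compounds act for 16 hr at 37C in 2% charcoal-stripped serum, and a FRET substrate is read by fluorescence after 2 hours.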

[11] = target: Estrogen receptor beta (Homo sapiens) (UniProt Q92731); assay: qHTS assay to identify small molecule antagonists of the estrogen receptor beta (ER-beta) signaling pathway (AID 1259378; active = well fitted inhibition curve with a large enough effect in the signal ratio in the repeat runs, not every such curve was filed as active; the % refers to the signal ratio); conditions: ER-beta-UAS-bla HEK293T, beta-lactamase FRET ratio, 16 h; series mostly up to 92.4 µM
Procedure, shortened: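 ER-beta-UAS-bla HEK293T (GripTite) cells in 2% charcoal-stripped FBS medium were preincubated 6 hr at 37C, dosed with compound, then stimulated with 1 nM E2 (final) for 16 hr; beta-lactamase reporter read by B/G FRET fluorescence after 2 hr substrate loading.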

[12] = qHTS assay to identify small molecule agonists of the androgen receptor (AR) signaling pathway in the presence of an antagonist - cell viability counter screen (AID 1259379); conditions: MDA-kb2 viability, CellTiter-Fluor, 16 h; series mostly up to 92.4 µM;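 also: MDA-kb2 human breast cancer cells carrying an MMTV luciferase reporter; nearly all actives have a fitted effect of over 25% in size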
Procedure, shortened: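 Cytotoxicity counter-screen run in the same wells as the nilutamide-challenged (3.0 µM final) AR agonist assay in MDA-kb2 cells. Compounds tested at 15 concentrations for 16 h, 37 °C without CO2; CellTiter-Fluor fluorescence read.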

[13] = qHTS assay to identify small molecule agonists of the estrogen receptor beta (ER-beta) signaling pathway - cell viability counter screen (AID 1259380); conditions: ER-beta-bla HEK293T viability, CellTiter-Glo luminescence, 16 h; series mostly up to 92.4 µM; also: nearly all actives have a fitted effect of over 30% in size
Procedure, shortened: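 Cell viability counter screen: CellTiter-Glo luminescence (30 min, room temperature) measured in the same wells as the beta-lactamase readout, after 16 hr compound exposure at 37C of ER-beta-bla HEK293T cells in 2% charcoal-stripped FBS medium.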

[14] = qHTS assay to identify small molecule antagonists of the estrogen receptor beta (ER-beta) signaling pathway - cell viability counter screen (AID 1259382); conditions: ER-beta-UAS-bla HEK293T viability, CellTiter-Glo luminescence, 16 h; series mostly up to 92.4 µM; also: nearly all actives have a fitted effect of over 55% in size
Procedure, shortened: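 Cytotoxicity was measured in the same wells by CellTiter-Glo luminescence after 30 min at room temperature. Cells were ER-beta-bla HEK293T in charcoal-stripped serum, given compound together with 1 nM E2 and incubated 16 h at 37C.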

[15] = target: Estrogen receptor (Homo sapiens) (UniProt P03372); assay: qHTS assay to identify small molecule agonists of the estrogen receptor alpha (ER-alpha) signaling pathway in the presence of an antagonist (AID 1259383; calls by dose curve; also: top concentration of the series differs between compounds; nearly all actives have a fitted effect of over 15% in size); conditions: VM7Luc4E2 cells, ERE-luciferase, +ICI-182,780, 22 h; series mostly up to 92.4 µM
Procedure, shortened: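 Agonist-mode confirmation run in the presence of 10.0nM (final) ICI-182,780 antagonist. The reporter was ERE-driven luciferase in VM7Luc4E2 cells, grown in charcoal-stripped serum. Cells were exposed to 15-concentration compound series for 22hr, then ONE-Glo luminescence was read.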

[16] = qHTS assay to identify small molecule agonists or antagonists of the thyroid stimulating hormone receptor (TSHR) signaling pathway - wild type cell line counter screen (AID 1259384; calls by dose curve); conditions: HEK293 wild type, cAMP HTRF counter-screen; series mostly up to 92.4 µM
Procedure, shortened: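 Wild-type HEK293 cells were plated 18 h at 37 C/5% CO2, pin-dosed with compound plus Ro20-1724 medium, held 30 min at room temperature, then given cAMP-d2 and anti-cAMP-cryptate; fluorescence was read after 1 h. Fifteen concentrations, triplicate.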

[17] = target: Thyrotropin receptor (Homo sapiens) (UniProt P16473); assay: qHTS assay to identify small molecule antagonists of the thyroid stimulating hormone receptor (TSHR) signaling pathway (AID 1259385; calls by dose curve; also: nearly all actives have a fitted effect of over 20% in size); conditions: TSHR-HEK293 cAMP HTRF, TSH-stimulated antagonist mode; series mostly up to 92.4 µM
Sequence of Thyrotropin receptor (Homo sapiens) (P16473 whole entry, looked up): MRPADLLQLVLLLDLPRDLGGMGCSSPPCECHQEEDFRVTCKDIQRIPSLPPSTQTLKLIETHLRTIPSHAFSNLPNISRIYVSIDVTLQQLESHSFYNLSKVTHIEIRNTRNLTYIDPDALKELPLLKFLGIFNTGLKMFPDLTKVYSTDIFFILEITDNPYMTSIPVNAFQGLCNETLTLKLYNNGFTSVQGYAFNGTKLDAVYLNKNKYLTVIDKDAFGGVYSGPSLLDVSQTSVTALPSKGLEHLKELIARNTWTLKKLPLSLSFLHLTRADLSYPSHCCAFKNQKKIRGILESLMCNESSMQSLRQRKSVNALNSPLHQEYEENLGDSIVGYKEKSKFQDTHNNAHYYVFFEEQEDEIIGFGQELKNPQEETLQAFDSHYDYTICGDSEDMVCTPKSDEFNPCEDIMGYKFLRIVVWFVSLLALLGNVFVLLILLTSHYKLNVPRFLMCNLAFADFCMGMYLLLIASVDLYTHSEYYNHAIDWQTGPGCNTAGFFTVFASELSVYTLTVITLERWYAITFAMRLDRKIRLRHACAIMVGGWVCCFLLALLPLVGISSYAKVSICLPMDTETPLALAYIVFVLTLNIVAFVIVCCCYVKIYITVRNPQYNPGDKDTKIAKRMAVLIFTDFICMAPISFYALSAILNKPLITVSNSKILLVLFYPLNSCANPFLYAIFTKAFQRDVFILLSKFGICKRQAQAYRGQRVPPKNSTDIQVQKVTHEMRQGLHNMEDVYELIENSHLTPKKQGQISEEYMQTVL
Procedure, shortened: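 TSHR-HEK293 cells were plated and held 18 h at 37C/5% CO2, then given compound plus Ro20-1724 and stimulated with TSH at 1.5 ng/mL final. After 30 min at room temperature, cAMP was detected with cAMP-d2/anti-cAMP-cryptate (1 h) by fluorescence.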

[18] = qHTS assay to identify small molecule phospholipidosis (PLD) inducers (AID 1259344; active = well fitted curve in the direction sought with a large enough effect; an effect the other way counts as inactive or inconclusive); conditions: HepG2 phospholipidosis, LipidTOX Red imaging, 24 h; series mostly up to 38.3 µM
Procedure, shortened: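 Cells (HepG2, 900 per well) attach for 4 h, receive LipidTOX Red and compound together, incubate 24 h at 37 C, are fixed 30 min with paraformaldehyde/Hoechst, then imaged at one site per well.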

Measured: Potency

C=CCCC(=O)O
not listed: [18]
inactive: all other assays above

CCCCOC(=O)CCC(C)=O
not listed: [9] | [10] | [11] | [18]
inactive: all other assays above

CCCCCCCCCCCCCCC(=O)O
not listed: [10] | [11] | [18]
inactive: all other assays above

Cc1ncc([C@@H](CCCCCCc2ccc3c(n2)NCCC3)CC(=O)O)cn1
not listed: [6] | [7] | [16] | [17] | [18]
inactive: all other assays above

CCOC(=O)COC(=O)c1ccccc1C(=O)OCC
not listed: [18]
inactive: all other assays above

c1ccc(Cc2ccccc2)cc1
not listed: [16] | [17] | [18]
inactive: all other assays above

COCCOCC(OC)OC
not listed: [9] | [18]
inactive: all other assays above

CCCCc1ccc2c(n1)[C@@H](c1ccc(OC)cc1C[C@H](C)C(=O)O)[C@H](C(=O)O)[C@H]2c1ccc2c(c1)OCO2
not listed: [17] | [18]
inactive: all other assays above

CC(C)(CCC(=O)O)C(=O)O
not listed: [16] | [17] | [18]
inactive: all other assays above

CCCCCC(=O)OCCc1ccccc1
not listed: [17] | [18]
inactive: all other assays above

CCCO[Si](OCCC)(OCCC)OCCC
not listed: [9] | [18]
inactive: all other assays above

CCNS(=O)(=O)c1ccc(C)cc1
not listed: [16] | [17] | [18]
inactive: all other assays above

NC(=O)N[C@@H](CCC(=O)O)C(=O)O
not listed: [3] | [9] | [10] | [11] | [15]
inactive: all other assays above

CC(C)(C)C(=O)Oc1ccc(S(=O)(=O)Nc2ccccc2C(=O)NCC(=O)O)cc1
not listed: [3] | [10] | [11] | [17]
inactive: all other assays above

CC(COc1ccccc1)NN (stereo not drawn)
not listed: [3] | [9]
inactive: all other assays above
